Sampled rows, rich in hits. Any-hit rate of the full collection: about 5.1%.
CRFBP-R2 block: CRF-BP/CRF-R2 complex antagonism; HEK293 CRF-R2/CRF-BP, CRF-induced calcium fluorescence; inhibition, % at 11.8 µM; hit rate 0.59% among 350,000; AID 588475;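 active means inhibition of the ligand-induced calcium signal above about 50% at the single tested concentration, limit read from the data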
CRFR2-BP ag: agonists of human CRF-binding protein/CRF-R2 receptor complex; activation, % at 13.2 µM; HEK293 CRF-R2/CRF-BP, calcium dye fluorescence (FLIPR); percent of saturating CRF peptide response; hit rate 0.46% among 350,000;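 active means activation of at least 50%, plus an integration ratio under a set limit after plate pattern correction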;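 further: plate controls were neutral control wells without compound for no effect and CRF at EC100 for full effect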
GRIN3A LBD mod: NR3A (human) ligand-binding domain modulation | NR3A LBD differential scanning fluorimetry, Tm shift; 0% = protein alone, 100% = glycine-bound protein | Tm shift relative to glycine control, % at 25 µM | hit rate 2.5% among 340,000 | AID 1259313;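 active means melting temperature shift of at least 10% of the positive control shift, at one fixed dose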
TMEM16A inh: inhibitors of mouse TMEM16A calcium-activated chloride channel; hit rate 1.2% among 310,000; AID 588511; normalized B-score (activity score, 25-100; higher = stronger inhibition) at 10 µM; HEK293 TMEM16A/YFP iodide influx fluorescence, ionomycin;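 active means ratio plate-corrected score three or more library SD toward inhibition, starting fluorescence score within five deviations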;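 further: score derived from kinetic fluorescence span divided by baseline fluorescence per well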
Target sequence (Q8BHY3 whole entry, looked up): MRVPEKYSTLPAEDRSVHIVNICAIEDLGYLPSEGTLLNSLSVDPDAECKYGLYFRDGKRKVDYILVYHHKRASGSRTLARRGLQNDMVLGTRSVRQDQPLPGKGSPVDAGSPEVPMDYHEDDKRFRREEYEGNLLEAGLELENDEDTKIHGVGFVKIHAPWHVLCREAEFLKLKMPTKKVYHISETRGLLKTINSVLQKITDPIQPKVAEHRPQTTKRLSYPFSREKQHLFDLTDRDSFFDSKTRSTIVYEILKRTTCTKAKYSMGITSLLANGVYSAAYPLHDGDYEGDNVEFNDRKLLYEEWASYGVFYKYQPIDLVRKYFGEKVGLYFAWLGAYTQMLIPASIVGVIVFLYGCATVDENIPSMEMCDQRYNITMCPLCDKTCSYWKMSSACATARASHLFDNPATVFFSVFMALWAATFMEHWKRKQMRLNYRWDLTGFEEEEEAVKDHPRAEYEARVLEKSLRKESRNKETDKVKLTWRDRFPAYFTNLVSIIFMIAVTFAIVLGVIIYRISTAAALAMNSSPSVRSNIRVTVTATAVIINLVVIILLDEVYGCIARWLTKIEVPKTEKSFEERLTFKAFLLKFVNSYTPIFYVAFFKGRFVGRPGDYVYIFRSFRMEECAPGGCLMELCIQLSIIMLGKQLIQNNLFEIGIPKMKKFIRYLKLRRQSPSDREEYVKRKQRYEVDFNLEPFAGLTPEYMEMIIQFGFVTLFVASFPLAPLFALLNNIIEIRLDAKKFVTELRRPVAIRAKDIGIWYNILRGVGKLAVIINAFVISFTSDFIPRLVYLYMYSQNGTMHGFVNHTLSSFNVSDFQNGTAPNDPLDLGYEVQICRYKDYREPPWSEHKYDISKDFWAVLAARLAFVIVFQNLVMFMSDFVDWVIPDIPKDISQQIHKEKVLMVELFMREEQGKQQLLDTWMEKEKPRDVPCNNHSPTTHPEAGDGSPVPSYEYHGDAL
MPTP block: blocks calcium-induced mitochondrial swelling; isolated mouse mitochondria, Ca2+ swelling absorbance, 30 min; inhibition, % at 10 µM; hit rate 1.4% among 360,000;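 active means inhibition of 50% or more, scaled per plate between neutral and stimulator controls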;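 further: 0% = DMSO wells given calcium and 100% = 1 mM EGTA wells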
TMEM16A act: activators or potentiators of mouse TMEM16A chloride channel; HEK293 TMEM16A/YFP-H148Q/I152L, iodide quench fluorescence; stronger effect = lower value; B-score at 10 µM; hit rate 0.3% among 340,000;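 active means fluorescence-ratio B-score plate-corrected deviation score at least 3 library SD below zero, with starting fluorescence score within 5 deviations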;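 further: channel opened by trigger with iodide after compound preincubation; score built on the fluorescence ratio of max minus min over baseline; more negative score means more quench and so TMEM16A activation or potentiation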
Rh123 counter: membrane potential counter-screen of mitochondrial pore inhibitors; hit rate 78% among 5,000; shares compounds with MPTP block; isolated mitochondria, Rhodamine 123 fluorescence; inhibition, % at 10 µM; in the data active means inhibition above about 22%;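 further: 0% = DMSO vehicle and 100% = positive control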
MPTP swell DR: MPTP inhibition, dose response swelling confirmation; AID 651561; isolated mitochondria swelling, absorbance; shares compounds with MPTP block; IC50, µM; hit rate 58% among 780; in the data active means IC50 below about 20 µM
MPTP counter DR: MPTP inhibitor counter-screen activity, dose response | hit rate 49% among 780 | AID 651564 | IC50, µM | isolated mitochondria counterscreen, fluorescence read-out | shares compounds with MPTP block; in the data active means IC50 below about 80 µM
Numbers without * were called inactive; i = inactive; nt = no result given.

SMILES	CRFBP-R2 block	CRFR2-BP ag	GRIN3A LBD mod	TMEM16A inh	MPTP block	TMEM16A act	Rh123 counter	others
O=C(COc1ccc([N+](=O)[O-])cc1)NNC(=O)Nc1ccc([N+](=O)[O-])cc1	1	10	-1	i	67*	i	96*
COc1ccc(C(=O)NC2CCN(CC(=O)Nc3c(C)cccc3C)CC2)cc1OC	0	0	0	i	1	i	nt
CCc1cc(CNC(=O)C2CCC(=O)N(CCc3cccc(F)c3)C2)on1 (stereo unspecified)	-2	-2	-2	nt	1	i	nt
CCOC(=O)C1CCCN(C(=O)c2ccc(C(F)(F)F)nc2C)CC1 (stereo unspecified)	nt	nt	nt	nt	2	nt	nt
CC(C)(C)C(=O)Nc1nnc(SCc2ccc(F)cc2)s1	-62	-1	3	i	2	i	nt
Cc1ccc(-n2ncc(-c3n[nH]c(=S)o3)c2N)cc1C	7	-1	nt	nt	0	nt	nt
O=C(CN1C(=O)NC2(CCCC2)C1=O)Nc1ccc(F)c([N+](=O)[O-])c1	3	0	-3	i	0	i	nt
CC(=O)c1ccc(NC(=S)NCCc2cccc(Cl)c2)cc1	7	9	26*	i	86*	i	95*
CC1CCC(NC(=O)c2[nH]c(C(F)(F)F)nc2-c2ccccc2)CC1 (stereo unspecified)	nt	nt	nt	nt	0	nt	nt
CC(=O)Nc1ccc(Nc2nccc(C)n2)cc1	nt	nt	nt	nt	0	nt	nt
C(=N\Nc1cc(N2CCCCC2)ncn1)/c1ccco1	13	-3	-1	i	0	i	nt
CCN(CC)c1ccc(/C=N/N(c2ccccc2)c2ccccc2)c(O)c1	-30	1	2	i	97*	i	54*
COc1ccc(CNC(=O)[C@@H]2CC=C[C@@H]3CCN(C4CCCCC4)C(=O)[C@@H]32)cc1	-4	-1	0	i	1	i	nt
N=c1c(S(=O)(=O)c2ccc(Cl)cc2)cc2c(=O)n3ccccc3nc2n1CCN1CCOCC1	14	-1	2	i	60*	i	18	MPTP swell DR=>100;MPTP counter DR=>80
CC(C)Nc1nc(Nc2ccc(Cl)cc2F)c2sccc2n1	nt	nt	nt	nt	3	nt	nt
CC(C)CCN1C(=O)c2ccc(C(=O)Nc3ccc(Br)cc3C(=O)O)cc2C1=O	33	-1	0	i	93*	i	46*
Cc1ccc(S(=O)(=O)N(C)C)cc1NC(=S)NC(C)CCCC(C)C (stereo unspecified)	-21	-1	-4	i	96*	i	92*
Cc1cc(Br)ccc1NC(=S)Nc1cccc([N+](=O)[O-])c1	0	-1	-3	100*	97*	i	91*
CCCC1=NN2C(=N)/C(=C\c3cc(C)n(-c4cccc(C)c4)c3C)C(=O)N=C2S1	-24	42	-16	i	52*	i	5	MPTP swell DR=i;MPTP counter DR=>80
CCCc1c(C(=O)N/N=C/c2ccc(OCc3ccc(F)cc3)cc2)nnn1-c1nonc1N	3	0	nt	nt	0	nt	nt
Cc1cccc(C)c1OCC(=O)N=Nc1c(O)[nH]c2ccc(Br)cc12	10	-2	-3	i	-2	i	nt
O=C(CCc1nc(-c2ccccc2F)no1)Nc1ccc(Oc2ccccc2)cc1	19	2	2	100*	107*	i	94*
O=C(CSc1nc2cc(Cl)c(Cl)cc2[nH]1)c1ccc2c(c1)OCO2	24	1	17*	i	78*	i	73*
Cc1ccccc1C(=O)Nc1cc(NC(=O)c2ccccc2C)cc(C(=O)O)c1	-2	1	1	i	0	i	nt
Cc1cccc2nc(-c3ccco3)oc(=O)c12	17	0	-3	i	2	i	nt
SMILES	CRFBP-R2 block	CRFR2-BP ag	GRIN3A LBD mod	TMEM16A inh	MPTP block	TMEM16A act	Rh123 counter	others
COc1cccc(C(C)NC(=O)Nc2cc(Cl)ccc2OC)c1 (stereo unspecified)	4	0	2	i	-1	i	nt
COCCN(C(=O)CNC(=O)c1ccco1)C(C(=O)NC1CCCC1)c1ccc(F)cc1 (stereo unspecified)	6	-1	1	i	0	i	nt
CC(C)(C)c1ccc(C(O)c2ncc(-c3cccc(F)c3)[nH]2)cc1 (stereo unspecified)	nt	nt	nt	nt	3	nt	nt
O=C(Oc1c(Br)cc([N+](=O)[O-])cc1Br)c1cccnc1	68*	21	-2	i	72*	i	96*
COc1ccc(-c2[nH]c(-c3ccc(SC)cc3)nc2SCC(=O)Nc2nccs2)cc1	-20	0	6	i	68*	i	49*
COc1ccc(C(OCC(O)CNC(C)c2ccccc2)c2ccc(OC)cc2)cc1 (stereo unspecified)	-10	3	-1	i	97*	i	-7	MPTP swell DR=7.5*;MPTP counter DR=>80
COc1cc(NC(=O)Nc2cccc([N+](=O)[O-])c2)cc(OC)c1	12	1	29*	i	98*	i	89*
Cc1nn(-c2ccc(N3CCCCC3)nn2)c(C)c1CCC(=O)Nc1cc(F)ccc1F	5	-3	-3	i	0	i	nt
O=C(NCCNc1ccnc2cc(Cl)ccc12)c1ccccc1F	0	0	-3	i	75*	i	57*
COc1ccc(NC(=O)Cc2nnc(SCC(=O)NC3CCCC3)n2C)cc1	-1	1	-3	i	-2	i	nt
Cc1ccc(C)c(SCC(=O)N(C)CC(=O)Nc2ccc(N3CCOCC3)cc2)c1	1	-2	0	i	-1	i	nt
CC(Oc1ccccc1)C(=O)Nc1ccc(C(N)=O)cc1 (stereo unspecified)	3	9	-3	i	0	i	nt
Cc1ccc(NC(=O)CCN2C(=O)C3C4CCC(C4)C3C2=O)cc1[N+](=O)[O-] (stereo unspecified)	9	0	1	i	0	i	nt
CCn1c2ccccc2c2cc(NC(=O)CNCC3CCCO3)ccc21 (stereo unspecified)	-23	-2	2	i	61*	i	-12	MPTP swell DR=i;MPTP counter DR=>80
COc1ccc(-c2cc3c(=O)n(CC(=O)NCCCN4CCC(Cc5ccccc5)CC4)ncn3n2)cc1	-13	12	-3	i	85*	i	18
Oc1cccc(C(O)CNCc2ccc(OCc3ccc(Cl)cc3Cl)cc2)c1 (stereo unspecified)	-79	-2	-6	i	83*	i	-12	MPTP swell DR=6.7*;MPTP counter DR=43*
O=C(NNC(=O)c1ccccc1O)c1ccc(Cl)c(S(=O)(=O)N2CCc3ccccc32)c1	-7	-2	9	100*	107*	i	76*
c1ccc(COc2ccc(CNCc3cccs3)cc2)cc1	-26	-3	-1	i	96*	i	-1	MPTP swell DR=6.4*;MPTP counter DR=31*
